D2 ag-1: activates the human D2 dopamine receptor. DiscoveRx PathHunter D2 beta-arrestin, luminescence, 90 min; 100% = 57 uM dopamine signal. P14416. AID 624465. 0.084% of 360,000 active. activation, % (no concentration beside the values); in the data active = activation above about 40%; inconclusive = between about 15% and that limit
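DiscoveRx PathHunter D2 beta-arrestin cells (2,100/well) attached overnight, then compound-stimulated 90 min at 37 C in HBSS/10 mM HEPES/0.1% Tween-20 buffer; beta-galactosidase complementation read by luminescence after 1 h at ambient temperature. Dopamine 57 uM final (EC100) as control.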
D2 antagonist: D2 dopamine receptor (human) antagonism; HEK293 TREx D2 cells, calcium flux, dopamine EC80; AID 485344; inhibition, % at 10 µM; 2% of 340,000 active; in the data active = inhibition above about 30%; inactive = below that, where a call was filed; note: 0% is about no effect
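Tetracycline-induced HEK293 TREx cells expressing D2 receptor forced-coupled to calcium signalling, loaded with no-wash calcium dye. Compounds added and calcium flux read 180 s, then dopamine added at EC80 and read a further 180 s.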
D2 ag-2: activates the human D2 dopamine receptor. P14416. HEK293 T-REx D2 cells, calcium flux agonist mode. activation, % at 2 µM. 0.53% of 340,000 active. AID 485358;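 active = activation over 3 SD above normal in the single-dose calcium agonist read, cut at about 30% in these data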; note: 0% is about no effect
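Tetracycline-induced HEK293 Trex cells with D2 receptor force-coupled to calcium signaling, plated overnight at 30 C and loaded with no-wash calcium dye. Calcium flux read kinetically for 180 s after compound addition; responses flag agonists.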
B2AR arrestin: agonists driving beta-arrestin recruitment to human beta2-adrenergic receptor | Potency, µM (titrated, usually from 46.1 µM), for the others: at the highest dose activation, hits mostly activators | AID 492947 | 0.02% of 330,000 active | beta-arrestin recruitment to beta2AR, cell-based reporter; active = well fitted activation curve with a large enough effect; inconclusive = small, poorly fitted or top-dose-only effect;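 note: potency is the fitted concentration of half-maximal effect; 0% = DMSO controls and full agonism = EC100 isoproterenol or metaproterenol; nearly all actives have a fitted effect of over 65% in size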
Target sequence (P07550 whole entry, looked up): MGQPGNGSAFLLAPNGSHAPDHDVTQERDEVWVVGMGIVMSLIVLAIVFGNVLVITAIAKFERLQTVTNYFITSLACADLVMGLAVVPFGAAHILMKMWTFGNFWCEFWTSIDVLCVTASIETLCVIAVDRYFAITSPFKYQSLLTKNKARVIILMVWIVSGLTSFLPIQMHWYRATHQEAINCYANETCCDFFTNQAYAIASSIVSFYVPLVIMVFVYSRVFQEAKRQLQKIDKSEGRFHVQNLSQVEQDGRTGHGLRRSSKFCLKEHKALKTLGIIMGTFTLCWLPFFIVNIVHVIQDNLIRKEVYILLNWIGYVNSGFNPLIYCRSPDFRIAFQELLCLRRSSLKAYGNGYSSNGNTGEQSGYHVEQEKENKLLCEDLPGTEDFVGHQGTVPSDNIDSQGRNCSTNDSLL
D2 PAM-1: human D2 receptor positive allosteric modulation; DiscoveRx D2 beta-arrestin cells, luminescence, 90 min; 100% = 57 uM dopamine signal; potentiation, % (concentration not given with the values); 0.23% of 360,000 active; AID 624464; in the data active = potentiation above about 50%; inconclusive = mostly about 30% to 49%
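D2 cells co-treated with compound plus 50 nM dopamine (EC20) for 90 min at 37 deg C to detect potentiation. Beta-arrestin recruitment was read as enzyme-fragment luminescence after 1 h at ambient temperature. Full response was set by 57 uM dopamine.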
D2 PAM-2: positively modulates the human D2 dopamine receptor allosterically | potentiation, % at 10 µM | P14416 | 0.34% of 340,000 active | AID 485347 | HEK293 T-REx D2, calcium flux, EC20 dopamine potentiation;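 active = potentiation over 3 SD above the plate norm, cut at about 30% in these data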; note: 0% is about no effect
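Calcium flux readout, no-wash dye, 1 read/s. Inducible HEK293 Trex D2 line, overnight 30 C. Compound alone 180 s (agonist flags), then EC20 dopamine, another 180 s to score potentiation.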
Active calls of the source: *; ? = inconclusive; . = no result shown. Compounds with a hit are over-represented: about 2.4% of the library has one in this group of screens.

SMILES	D2 ag-1	D2 antagonist	D2 ag-2	B2AR arrestin	D2 PAM-1	D2 PAM-2
COc1ccc(CC2C(=O)NC(C)C(=O)N(C)C3C(=O)N(C)C(Cc4ccc(O)c(c4)Oc4ccc(cc4)C3O)C(=O)NC(C)C(=O)NC(C)C(=O)N2C)cc1 (configuration not stated)	-5	.	.	.	-21	.
O=C(CCN1CC=C(c2ccccc2)CC1)NCc1ccccc1	-2	.	.	.	-10	.
Cc1nc2ccccc2c(=O)n1-c1ccccn1	3	35*	-1	-1%	2	9
Nc1c(C(=O)NCc2ccco2)c2nc3ccccc3nc2n1CCN1CCCCC1	-1	-8	3	0%	-9	30*
COc1ccc(F)cc1C(=O)C1CCCN(Cc2cnc(C)s2)C1 (configuration not stated)	-2	17	1	0%	-5	-18
CCOc1ccc(CN2CCCC(C(=O)c3ccccc3OC)C2)cc1 (configuration not stated)	7	72*	0	-1%	-21	-24
O=C(/C=C/c1c[nH]c2ccccc12)c1c(O)n(CCc2ccccc2)c(=O)[nH]c1=O	-1	37*	40*	-1%	-3	-7
CN(C)c1cccc(CN2CCN(c3ccccc3)CC2)c1	6	.	.	.	-10	.
CN1C(=O)N(C)C(=O)C2(Cc3cc(NC(=O)c4ccccc4)ccc3N3CCCC32)C1=O (configuration not stated)	-3	-8	0	0%	-11	14
COC(=O)C1=C(c2ccc(F)cc2OCc2ccccc2)C[C@@H]2CC[C@H]1N2C(=O)NCc1ccccc1C(F)(F)F	-3	-6	0	0%	-10	4
COC(=O)C1=C(C(=O)OC)SC2(S1)C(C(=O)OC)=C(C(=O)OC)Sc1c2ssc1=O	-15	.	.	.	-49	.
Cc1ccccc1-n1c(C)nc2ccccc2c1=O	-3	-6	0	-1%	-2	31*
CCN(CC)c1ccc(/C=N/c2sc3c(c2C#N)C2CCN3CC2)c(O)c1	-8	17	34*	0%	-35	9
CC1=NN=C(c2ccc(N)cc2)c2cc3c(cc2C1)OCO3	70*	-1	1	0%	28	-1
CN1CSC(=S)N(C)C1	-6	42*	0	.	-2	7
COc1ccc2c(c1OC)CN1CCc3cc4c(cc3C1C2)OCO4 (configuration not stated)	0	86*	0	0%	-23	-22
N=Cc1c(O)n(-c2ccccc2)c(=O)n(-c2ccccc2)c1=O	-6	-9	1	1%	64*	24
COC(=O)CC1=C(C(=O)OC)C2(C(=O)Nc3c(C)cccc32)C(C#N)=C(N)O1 (configuration not stated)	12	5	0	0%	70*	3
CC1Oc2cc3c(-c4c(O)cc(O)c5c(O)c6c(cc45)OC(C)C(C)C6=O)c(O)cc(O)c3c(O)c2C(=O)C1C (configuration not stated)	-10	-12	0	0%	-58	4
O=C1CN(C(=O)COC(=O)Cc2ccccc2)c2ccccc2N1	8	9	2	0%	-7	-5
CC(=O)NC1=C(N2CC2C)C(=O)C(NC(C)=O)=C(N2CC2C)C1=O (configuration not stated)	10	.	.	.	95*	.
O=C1NC(=O)N(Cc2ccco2)C(=O)/C1=C/C=C/c1ccco1	-5	34*	7	-1%	1	-7
COc1ccc(F)cc1C(=O)C1CCCN(Cc2ccc(O)cc2)C1 (configuration not stated)	-3	72*	0	5%	-14	-22
O=C(COc1cc(Cl)ccc1Cl)Nc1ccc(Cl)cc1C(=O)c1ccccc1	.	.	0	.	.	-4
O=[N+]([O-])c1nccn1CC(O)CN1CC1 (configuration not stated)	-2	.	.	.	-1	.
SMILES	D2 ag-1	D2 antagonist	D2 ag-2	B2AR arrestin	D2 PAM-1	D2 PAM-2
Oc1ccc(CC2CC3CCN2CC3)cc1O (configuration not stated)	7	-6	30*	0%	-10	-1
CCCC(=O)NC1=C(N2CC2)C(=O)C(NC(=O)CCC)=C(N2CC2)C1=O	11	.	.	.	6	.
COc1ccc2c(c1OC)CN1CCc3cc4c(cc3[C@H]1C2)OCO4	2	21	0	0%	-19	-18
Cc1cccc(C)c1-n1nnnc1C(c1cccs1)N1CCC(n2c(=O)[nH]c3ccccc32)CC1 (configuration not stated)	10	.	.	.	14	.
C/C(=N\N1CCCCC1c1cccnc1)c1c(O)n(C2CCCCC2)c(=S)[nH]c1=O (configuration not stated)	4	-4	3	-2%	16	4
C1=C(CCNCc2ccccc2)CCCC1	-3	39*	0	6%	-8	-13
Cc1cccc(N2CCN(Cc3ccc4c(c3)OCO4)CC2)c1C	1	66*	0	-1%	-24	-27
COC(=O)C1C=C2c3cccc4[nH]cc(c34)CC2N(C)C1 (configuration not stated)	.	62*	79*	0%	.	-30
CC[C@@H](CO)NC(=O)[C@@H]1C=C2c3cccc4[nH]cc(c34)C[C@H]2N(C)C1	42*	.	.	.	?	.
COc1ccc(C(=O)C2CCCN(C3CSCCSC3)C2)c(OC)c1 (configuration not stated)	2	57*	1	-1%	-18	-15
ON1C2CCCCC2N(O)C1c1ccccc1F (configuration not stated)	-4	50*	1	-1%	-10	3
CCOC(=O)C1(CCc2ccccc2)CCN(Cc2cccc3c2OCO3)CC1	0	47*	0	0%	-8	-23
Fc1ccccc1CCNCc1cccc2ccccc12	-4	31*	0	5%	-35	-33
OC(CNC1CCCCC1)C(F)(F)F (configuration not stated)	-2	40*	-1	-1%	-4	-2
CN1C(=O)C(c2ccc([N+](=O)[O-])cc2[N+](=O)[O-])C(=O)N(C)C1=O	-17	.	.	-1%	-19	13
C[C@H]1[C@@H](OS(=O)(=O)O)C[C@@H]2C[C@H]([C@@H](O)c3cc(=O)[nH]c(=O)[nH]3)NC3=NC[C@H]1N32	10	.	.	.	6	.
